According to PubChem BioAssay (NCI):
“And” between values parts separate entries of the source, which are not always exact repeats. Identical values can stand only once. This is part of a sample that, as a whole, favours compounds with a hit. Of some 83,000 tested, about 20% had one in any assay.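 Assay: single dose, 48 h. Readout: percent growth (0 = no net growth; negative = cell death). Active: <10.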 The source made the active and inactive calls.

Assays:
Experiment in all cases: NCI-60 one-dose screen, 48 h (100 = growth as untreated, 0 = no growth, -100 = all killed)
Details in all cases: 10 µM unless noted
HCT-15 colon = test system: HCT-15 colon
HT29 colon = test system: HT29 colon
SNB-75 CNS = test system: SNB-75 CNS
SNB-19 CNS = test system: SNB-19 CNS
U251 CNS = test system: U251 CNS
PC-3 prostate = test system: PC-3 prostate
SK-MEL-5 melanoma = test system: SK-MEL-5 melanoma
UACC-62 melanoma = test system: UACC-62 melanoma
LOX IMVI melanoma = test system: LOX IMVI melanoma
SK-MEL-28 melanoma = test system: SK-MEL-28 melanoma

Measured: growth

COc1cc([C@@H]2c3cc4c(cc3[C@H](O)[C@H]3COC(=O)[C@@H]23)OCO4)cc(OC)c1OC
26.9% (inactive) and 6.21% (active): PC-3 prostate
28.4% (inactive) and -24% (active): SK-MEL-28 melanoma
inactive: HCT-15 colon 29.2% and 10.5% | SNB-75 CNS 19.4% and 12.9% | SNB-19 CNS 27.3% and 12.9% | U251 CNS 16.4% and 26.2% | UACC-62 melanoma 19.9% and 68.1% | LOX IMVI melanoma 23.3% and 15.6%
active: HT29 colon 2.22% and -8.13% | SK-MEL-5 melanoma -27.1% and -44%

CC1(CO)CCCC1NCCNC1CCCC1(C)CO (stereo not drawn)
inactive: HCT-15 colon 96.8% and 99% | HT29 colon 91.3% and 103% | SNB-75 CNS 84.7% and 97.9% | SNB-19 CNS 102% and 103% | U251 CNS 106% | PC-3 prostate 90.9% and 95% | SK-MEL-5 melanoma 99.7% and 101% | LOX IMVI melanoma 98.8% | SK-MEL-28 melanoma 104% and 108%

CC(C)(C(=O)c1cccnc1)c1cccnc1
inactive: HCT-15 colon 104% and 105% | HT29 colon 104% and 119% | SNB-75 CNS 107% and 103% | SNB-19 CNS 111% and 115% | U251 CNS 103% and 116% | PC-3 prostate 89.5% and 92.5% | SK-MEL-5 melanoma 98.4% and 106% | UACC-62 melanoma 101% and 103% | LOX IMVI melanoma 102% and 111% | SK-MEL-28 melanoma 112% and 121%

O=C1C=CC(=O)N1Cc1ccco1
inactive: HCT-15 colon 11.6% | HT29 colon 34.1% | SNB-75 CNS 101% | SNB-19 CNS 91% | U251 CNS 81.4% | PC-3 prostate 81.6% | SK-MEL-5 melanoma 86.4% | LOX IMVI melanoma 76.6% | SK-MEL-28 melanoma 113%

CCCC(=O)Oc1ccc(CC)cc1
inactive: HCT-15 colon 99.5% | HT29 colon 108% | SNB-75 CNS 88.8% | SNB-19 CNS 109% | U251 CNS 98.4% | PC-3 prostate 101% | SK-MEL-5 melanoma 106% | UACC-62 melanoma 105% | LOX IMVI melanoma 97.8% | SK-MEL-28 melanoma 117%

Nc1nc(-c2ccccn2)cc(-c2cc(-c3ccccn3)nc(N)n2)n1
inactive: HCT-15 colon 97% | HT29 colon 120% | SNB-75 CNS 143% | SNB-19 CNS 101% | U251 CNS 109% | PC-3 prostate 99.3% | SK-MEL-5 melanoma 105% | UACC-62 melanoma 102% | LOX IMVI melanoma 96.5% | SK-MEL-28 melanoma 113%

COc1ccc(/C=N/Nc2nc3ccccc3s2)cc1
inactive: HCT-15 colon 90.4% | HT29 colon 92.3% | SNB-75 CNS 80.5% | SNB-19 CNS 99% | U251 CNS 85.9% | PC-3 prostate 81.2% | SK-MEL-5 melanoma 91.6% | UACC-62 melanoma 83% | LOX IMVI melanoma 95.4% | SK-MEL-28 melanoma 99.2%

N=c1sc2ccccc2n1CC(=O)O
inactive: HCT-15 colon 103% | HT29 colon 98% | SNB-75 CNS 100% | SNB-19 CNS 101% | U251 CNS 91.8% | PC-3 prostate 92.7% | SK-MEL-5 melanoma 104% | UACC-62 melanoma 97.2% | LOX IMVI melanoma 98.7% | SK-MEL-28 melanoma 112%

COc1ccc(/C=C/C(=O)O)cc1OC
inactive: HCT-15 colon 106% and 103% | HT29 colon 106% and 97.3% | SNB-75 CNS 96.5% and 103% | SNB-19 CNS 102% and 107% | U251 CNS 100% and 103% | PC-3 prostate 95.1% and 98.3% | SK-MEL-5 melanoma 98% and 97.9% | UACC-62 melanoma 98.9% and 97.5% | LOX IMVI melanoma 100% and 98.9% | SK-MEL-28 melanoma 111% and 115%

CC(=O)C[n+]1ccccc1Sc1ccc(Cl)cc1
inactive: HCT-15 colon 93.3% | HT29 colon 108% | SNB-75 CNS 66.1% | SNB-19 CNS 88.7% | U251 CNS 73% | PC-3 prostate 58.3% | SK-MEL-5 melanoma 90.3% | UACC-62 melanoma 84.6% | LOX IMVI melanoma 27.6% | SK-MEL-28 melanoma 100%

O=C1CCC(=O)N1CC1CC2CCC1C2 (stereo not drawn)
inactive: HCT-15 colon 107% and 104% | HT29 colon 103% and 95.8% | SNB-75 CNS 87.2% and 73.1% | SNB-19 CNS 101% and 90.3% | U251 CNS 91.7% and 100% | PC-3 prostate 94.1% and 104% | SK-MEL-5 melanoma 110% and 92.6% | LOX IMVI melanoma 101% and 96.2% | SK-MEL-28 melanoma 109% and 103%

C/C=C/C(=O)OCCCCCCCCCCCC
inactive: HCT-15 colon 123% | HT29 colon 92.6% | SNB-75 CNS 101% | SNB-19 CNS 85.2% | U251 CNS 98.6% | PC-3 prostate 101% | SK-MEL-5 melanoma 97.7% | UACC-62 melanoma 91.6% | LOX IMVI melanoma 106% | SK-MEL-28 melanoma 114%

O=C(O)c1cc(=O)[nH]c(=O)[nH]1
inactive: HCT-15 colon 102% and 97.9% | HT29 colon 93.3% and 110% | SNB-75 CNS 102% and 86.4% | SNB-19 CNS 111% and 104% | U251 CNS 105% and 95.8% | PC-3 prostate 91.4% and 80.3% | SK-MEL-5 melanoma 82.6% | UACC-62 melanoma 103% and 92.5% | LOX IMVI melanoma 98.8% and 92.3% | SK-MEL-28 melanoma 114% and 93.6%

O=C(O)c1cccc(Br)c1
inactive: HCT-15 colon 108% and 102% | HT29 colon 101% and 94.4% | SNB-75 CNS 91.5% and 99.7% | SNB-19 CNS 108% and 105% | U251 CNS 103% and 90.7% | PC-3 prostate 95% and 97.6% | SK-MEL-5 melanoma 104% and 109% | UACC-62 melanoma 103% and 102% | LOX IMVI melanoma 95.8% and 99.3% | SK-MEL-28 melanoma 112% and 115%

Nc1nc(=S)c2[nH]cnc2[nH]1
inactive: HCT-15 colon 13% and 12.5% | SNB-75 CNS 29.1% and 26.5% | SNB-19 CNS 98.2% and 102% | U251 CNS 47.2% and 51% | PC-3 prostate 33.2% and 32.1% | SK-MEL-28 melanoma 29%
active: HT29 colon 9.45% and 8.24% | SK-MEL-5 melanoma -2% and -29% | LOX IMVI melanoma 8.31% and 5.43%

O=COCCCc1ccccc1
inactive: HCT-15 colon 107% | HT29 colon 95.9% | SNB-75 CNS 109% | SNB-19 CNS 96.7% | PC-3 prostate 94.4% | SK-MEL-5 melanoma 98.2% | UACC-62 melanoma 88.7% | LOX IMVI melanoma 99% | SK-MEL-28 melanoma 108%

Cc1ccc(N)cc1S(=O)(=O)O
inactive: HCT-15 colon 107% and 113% | HT29 colon 95.3% and 124% | SNB-75 CNS 97.3% | SNB-19 CNS 107% and 108% | PC-3 prostate 98.9% | SK-MEL-5 melanoma 112% and 109% | UACC-62 melanoma 105% and 108% | LOX IMVI melanoma 105% and 109% | SK-MEL-28 melanoma 109% and 113%

CNc1ccc(O)cc1
inactive: HCT-15 colon 103% and 102% | HT29 colon 114% and 113% | SNB-75 CNS 84.1% and 66.5% | SNB-19 CNS 102% and 98.3% | U251 CNS 101% and 99.3% | PC-3 prostate 102% and 100% | SK-MEL-5 melanoma 98.2% and 112% | LOX IMVI melanoma 101% and 93.9% | SK-MEL-28 melanoma 114% and 137%
